Results as given in PubChem BioAssay AID1240 (Sanford-Burnham Center for Chemical Genomics, 2008).
The campaign covered roughly 50,000 compounds. About 800 (1.6%) showed an effect of 50% or more. The list comes from a sample in which strong results are over-represented; it also holds similar structures and randomly drawn compounds.

What follows are compounds tested against Bcl-2-like protein 10 (Homo sapiens) (UniProt Q9HD36) (assay: Phenotype converters, Bcl-B/TR3 peptide binding displacement, primary biochemical FP (AID 1240;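 further: 0% = Bcl-B with tracer peptide and DMSO and 100% = tracer peptide lacking Bcl-B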)). Conditions: GST-Bcl-B / FITC-TR3 peptide fluorescence polarization; stronger effect = higher value; compound at 3.75 mg/L.
Chain of Bcl-2-like protein 10 (Homo sapiens) (Q9HD36 whole entry, looked up): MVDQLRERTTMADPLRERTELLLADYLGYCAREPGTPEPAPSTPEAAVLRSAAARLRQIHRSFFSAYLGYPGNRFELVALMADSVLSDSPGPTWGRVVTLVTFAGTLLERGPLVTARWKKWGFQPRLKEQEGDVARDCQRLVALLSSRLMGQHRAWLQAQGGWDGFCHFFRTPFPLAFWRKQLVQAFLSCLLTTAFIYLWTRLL
Compound C=CCNC(=O)C1CC(=O)N(c2ccc(C)cc2)C1 (stereo not given) has a displacement of -7.4%. Cc1[nH]c2ccc(Br)cc2c1CC(=O)N/N=C/c1ccc(Cl)c(Cl)c1 was tested, and the displacement was 5.1%. In the case of CC(=O)N1c2ccccc2NC2=C(C(=O)CC(c3ccccc3)C2)C1c1ccccc1Cl (stereo not given), the displacement is reported as -12%. For O=C1OC(c2cccc(F)c2)=N/C1=C\c1ccc(F)cc1, the displacement was -2.2%. In the case of CCOC(=O)C1CCN(S(=O)(=O)c2ccc(F)cc2)CC1, the displacement is reported as -8%. For CC(=O)SCCC(=O)N1CCn2c3c(c4cc(C)ccc42)CCCC31 (stereo not given), the displacement was 14.3%. Compound Cc1ccc(/C=C/C(=O)N2CCN(c3ccccc3)CC2)o1 has a displacement of 3.6%. With CC(C)NC(=O)COc1ccc(C=C2C(=O)NC(=O)NC2=O)cc1 the displacement was 1.8%. COC(=O)c1ccccc1NC(=O)c1cc(-c2ccc(OC)cc2OC)nc2ccccc12 showed a displacement of -3%. For Cc1ccc(N=C2NC(=O)/C(=C\c3ccc(C)o3)S2)cc1, the displacement was -9.8%. Work on Cn1cc(/C=C/c2nc3ccccc3c(=O)n2Cc2ccccc2)c2ccccc21 yielded a displacement of 136%. CCc1ccc(-c2nc3cc(NC(=O)c4ccccc4OC)ccc3o2)cc1 was tested, and the displacement was 8.5%. Work on COc1cc(C(=O)O)c(-n2c(C)ccc2C)cc1OC yielded a displacement of 74.7%. With O=[N+]([O-])c1ccc(N2CCOCC2)cc1NC1CC1 the displacement was 4%. Cc1sc2ncn(/N=C/C=C3\N(C)c4ccccc4C3(C)C)c(=O)c2c1C was tested, and the displacement was 75.7%. COC(=O)C1=C(C(=O)OC)SC(=C2C(=S)C(C)(C)N(C(=O)c3cccc(F)c3)c3ccc(OC)cc32)S1 showed a displacement of -7.9%. Compound Cc1cc(C)c2nc(Nc3nc4ccccc4c(=O)[nH]3)nc(C)c2c1 has a displacement of 9.2%. O=C(Nc1nc(-c2ccc([N+](=O)[O-])cc2)cs1)c1ccc(Cl)cc1 showed a displacement of 8.7%. With COc1ccc(S(=O)(=O)Nn2cnnc2)cc1 the displacement was -1%. Compound Cn1c(=O)c(N)c2c3c(cccc31)C(=O)c1ccccc1-2 has a displacement of 154%. In the case of FC(F)(F)c1cc(/C=C/c2ccccc2)no1, the displacement is reported as 7.7%. COc1ccc(C2/C(=C(\O)c3ccc(F)cc3)C(=O)C(=O)N2c2nncs2)cc1 (stereo not given) was tested, and the displacement was 11%. In the case of O=C(/C=C/c1cccc(C(F)(F)F)c1)Nc1cccc([N+](=O)[O-])c1, the displacement is reported as 20.4%. C=CCN1C(=O)/C(=C/c2cccc(OCc3ccccc3Cl)c2)SC1=S showed a displacement of -4.4%. For CCC1=NN2C(=N)/C(=C/c3ccc(-c4ccc(C)c(Cl)c4)o3)C(=O)N=C2S1, the displacement was 3.9%. Work on CC(=O)/C=C/c1oc2ccc([N+](=O)[O-])cc2c1-c1ccc(C)o1 yielded a displacement of 80.9%. With CCOC(=O)C1=C(C)N=c2s/c(=C\c3ccc(C)o3)c(=O)n2C1c1cccc(OC)c1 (stereo not given) the displacement was 73.3%. Compound COc1ccc(N2C(=O)C3C4C=CC(C4=C(C)C)C3C2=O)cc1 (stereo not given) has a displacement of 120%. With O=c1oc(-c2ccccc2Cl)nc2ccc(-c3ccc4nc(-c5ccccc5Cl)oc(=O)c4c3)cc12 the displacement was 11.6%. CCN1C(=O)c2cccc3c(NC(=O)c4ccc(C(=O)c5ccccc5)cc4)ccc1c23 gave a displacement of 101%. O=C1OC(c2ccc(F)cc2)=N/C1=C\c1ccc2c(c1)OCO2 was tested, and the displacement was 15.9%. COc1cc(CNc2ccc(Br)cc2C)cc(OC)c1OC showed a displacement of 13.2%. Work on O=C(CNc1ccc2ccccc2c1)N/N=C/c1ccc(Br)c([N+](=O)[O-])c1 yielded a displacement of -4.4%. COc1ccc2c(c1OC)C(=O)N(c1cccc(Cl)c1)C2=O showed a displacement of -23.7%. For O=C(Nc1ccc(O)c(-c2nc3ccccc3s2)c1)c1ccc2c(c1)OCCO2, the displacement was 82.5%. Compound CN1CCO/C1=C(C#N)\C=C1/C(=O)N(c2c(Cl)cccc2Cl)c2ccccc21 has a displacement of 67.6%. COc1ccc(Cl)cc1C(=O)N(Cc1ccccc1)C(C)C showed a displacement of 11.9%. COc1ccc(-c2cc(C(=O)Nc3ccccc3F)c3ccccc3n2)c(OC)c1 was tested, and the displacement was 82.3%. Work on Cn1nnnc1SCC(=O)Nc1ccc2c(c1)oc1ccccc12 yielded a displacement of 87%. With COc1ccc(-c2nn(-c3ccccc3)cc2/C=c2\sc3nc(-c4ccc(C)cc4)nn3c2=O)cc1 the displacement was 8.3%. NC(=O)c1c(NC(=O)Nc2ccc(Cl)cc2)sc2c1CCCC2 showed a displacement of 0.8%. With C=CCc1cccc2cc(C(=O)Nc3ccc(CC)cc3)c(=O)oc12 the displacement was 8.6%. Compound CC(=O)c1cccc(NC(=O)/C(=C\c2ccc(Br)cc2)NC(=O)c2ccc(C)cc2)c1 has a displacement of 2.4%. CCOc1ccc(C(=O)Nc2cccc3nsnc23)cc1Cl was tested, and the displacement was 30.9%. Compound COC(=O)c1ccc(C(=O)OC)c(NC(=O)COc2ccc(Cl)cc2C)c1 has a displacement of 5.4%. With Fc1ccc(/C=N/Nc2nnc(-c3ccccc3)c(-c3ccccc3)n2)cc1 the displacement was 5.2%. For Cc1ccsc1/C=C1\SC(=S)N(c2c(C)n(C)n(-c3ccccc3)c2=O)C1=O, the displacement was 6.6%. Compound COc1ccc(/C=N/NC(=O)COc2ccccc2Br)cc1 has a displacement of 2.6%. Cc1cc(/C=C2\C(=O)NC(=O)N(c3cccc(F)c3)C2=O)c(C)n1-c1cccc([N+](=O)[O-])c1 was tested, and the displacement was 12.3%. C=CCN1C(=O)/C(=C\c2ccc(OCc3ccccc3Cl)cc2)SC1=S gave a displacement of 95.7%. COc1ccc(Br)cc1C(=O)Nc1ccc(-c2nc3ncccc3o2)cc1 was tested, and the displacement was 5.4%. With CCOc1cc(/C=C2\SC(=Nc3cccc(Cl)c3C)NC2=O)ccc1O the displacement was -11.7%. COc1cc(/C=C2/SC(=S)N(c3ccccc3)C2=O)ccc1OC(=O)c1ccc(F)cc1 showed a displacement of 4.7%. In the case of COc1ccccc1OCCOc1cccc(/C=C2/SC(=S)N(C)C2=O)c1, the displacement is reported as 95.5%. O=C1C(Cl)=C(Nc2ccccc2)C(=O)N1c1ccc(Br)cc1 showed a displacement of 6.4%. O=C(CCN1C(=O)/C(=C/c2cccs2)SC1=S)Nc1cccc(F)c1 showed a displacement of -21.4%. For Nc1nnc(CCC(=O)c2ccccc2)s1, the displacement was 3.5%. Compound COc1ccc(C2C(C(=O)OC(C)C)=C(C)N=c3s/c(=C\c4cc(OC)ccc4OC)c(=O)n32)cc1 (stereo not given) has a displacement of 6.4%. Compound Cc1cc2nc(-c3ccc(C)c(NC(=O)/C=C/c4ccco4)c3)oc2cc1C has a displacement of -5.3%. COc1ccc(/C=C2N=C(/C=C/c3ccccc3)OC/2=O)cc1 showed a displacement of 88.6%. For CCOc1cc(/C=C2\C=C(c3ccc(Br)cc3)OC2=O)ccc1OC(C)=O, the displacement was 12.6%. Work on O=[N+]([O-])c1ccccc1-c1ccc(/C=N/n2cnnc2)o1 yielded a displacement of 8.8%. Work on COc1cccc(C(=O)Nc2ccc(I)cc2Cl)c1 yielded a displacement of 8.2%. In the case of CCOC(=O)c1nc(NC(=O)/C=C/c2ccco2)sc1C, the displacement is reported as 73.7%. With N/C(=N\OC(=O)c1ccc(Cl)c([N+](=O)[O-])c1)c1ccccc1 the displacement was -3.2%. For Nc1cc(-c2ccc(Br)cc2)nn1Cc1ccc(Cl)cc1, the displacement was -1.3%. C=CCn1c(C)c(/C=C(/C#N)C(=O)Nc2ccc(OC)cc2)c2ccccc21 gave a displacement of -6.6%. Work on Cc1c(C(=O)NCCc2ccccc2)cccc1[N+](=O)[O-] yielded a displacement of -8%. In the case of CCc1nc2ccccc2n1CC(O)COC1CCCCC1 (stereo not given), the displacement is reported as -10.7%. Work on COc1ccc(C2=N/C(=C/c3ccc(F)cc3)C(=O)N2c2ccc(O)cc2)cc1 yielded a displacement of 9%. With CCOC(=O)c1ccc(Nc2nc3nonc3nc2NC(C)C)cc1 the displacement was -7.1%. O=C(Cn1c2ccccc2c(=O)c2ccccc21)N/N=C/c1cc([N+](=O)[O-])ccc1N1CCCCCC1 was tested, and the displacement was -7%. COc1ccccc1/C=c1/sc2nc(-c3ccc(Cl)cc3Cl)nn2c1=O was tested, and the displacement was 7.3%. In the case of O=C(c1ccccc1)N1CCN(CCCc2ccccc2)CC1, the displacement is reported as -9.4%. O=c1[nH]c(O)c(C=Nc2ccc(F)c(F)c2)c(=O)[nH]1 gave a displacement of 166%. CCNC(=O)C(=O)Nc1ccc(OCC)cc1 showed a displacement of 7.5%. Work on O=C(Nc1ccc2oc(-c3ccncc3)nc2c1)c1cccnc1 yielded a displacement of 61.6%. Compound COc1ccccc1N1CCN(C(=O)COc2ccc(Cl)cc2C)CC1 has a displacement of -4.5%. With Cc1cccc(N2C(=O)/C(=C/c3cc(C)n(C)c3C)C(=O)NC2=S)c1C the displacement was 111%. In the case of COc1ccc(S(=O)(=O)N2CCN(C3CC4CCC3C4)CC2)cc1 (stereo not given), the displacement is reported as -1.9%. Cn1nnnc1SCC(=O)Nc1ccccc1 gave a displacement of 4.1%. Cc1ccccc1/[N+]([O-])=C/c1cccs1 showed a displacement of 0.1%. Cc1cccc(C=Nc2ccc(O)cc2)c1 showed a displacement of -8.4%. In the case of COc1ccc(/C=C2/SC(=O)N(c3ccccc3)C2=O)c(OC)c1, the displacement is reported as 5.9%. Work on Cc1cc(C)c2oc(-c3ccc(NC(=O)COc4ccccc4[N+](=O)[O-])cc3)nc2c1 yielded a displacement of 89.3%. CCOC(=O)C(=C/C=C/c1ccccc1)C(=O)OCC gave a displacement of -2.3%. In the case of Cc1ccc2nc(/C(C#N)=C/c3cc(Br)ccc3OCc3ccccc3)[nH]c2c1, the displacement is reported as -2.3%. Cn1c(=O)c(-c2ccccc2N)nc2ccccc21 gave a displacement of -5.4%. Compound COC(=O)c1ccccc1-c1ccc(/C=C2/SC(=S)N(c3ccccc3)C2=O)o1 has a displacement of 70%. With CN(C)c1ccc(-c2nc3cc(NC(=O)c4ccccc4Br)ccc3o2)cc1 the displacement was 1.6%. C=CCn1c(C)nc2c(cnn2-c2ccccc2)c1=O gave a displacement of -0.7%. For Cc1cc(C)cc(N2C(=O)NC(=O)/C(=C\c3cc(Br)ccc3OCC(=O)O)C2=O)c1, the displacement was -7.4%. O=C1/C(=C/c2cn(-c3ccccc3)nc2-c2cccs2)SC(=S)N1Cc1ccccc1 was tested, and the displacement was 115%. For CC(=O)NC(NC(C)=O)c1ccc(F)cc1, the displacement was -2.4%. In the case of Cc1ccc(NC(=O)/C=C/C(=O)c2ccccc2)cc1, the displacement is reported as 54.6%. For O=C(Nc1c(C(=O)N2CCN(Cc3ccccc3)CC2)cnn1-c1ccccc1)c1cccc(F)c1, the displacement was 3%. For O=c1oc2ccccc2cc1-c1nn(-c2ccccc2)cc1/C=N/O, the displacement was 53%. Cc1cccc(NC(=O)/C(C#N)=C/c2cn(CC(=O)Nc3ccccc3)c3ccccc23)c1C gave a displacement of -60.5%. With CCCOP(=O)(OCCC)C(Nc1ccc(Cl)cc1)c1ccc(Br)cc1 (stereo not given) the displacement was 17.1%. For CCOC(=O)C1=NNC2C(=O)N(c3ccc(C)c(C)c3)C(=O)C12 (stereo not given), the displacement was 4.5%. In the case of Cc1ccc(S(=O)(=O)N/N=C/c2ccc(-c3ccc([N+](=O)[O-])cc3Cl)o2)cc1, the displacement is reported as -9.8%. O=c1[nH]c(=S)[nH]c2c1C1(CCCC1)Cc1ccccc1-2 gave a displacement of -4.2%. CCOC(=O)c1c(N)sc(C(=O)Nc2ccccc2F)c1C gave a displacement of 12.7%. For O=C(N/N=C/c1cccc([N+](=O)[O-])c1)C1CC(=O)N(c2ccc(F)cc2)C1 (stereo not given), the displacement was -10.4%. Cc1cccc(CN2CCN(Cc3ccncc3)CC2)c1 was tested, and the displacement was -1.1%.
